Source: the supplement of paper PMC6607015
Where a name gives a salt, the structure may show the parent alone.

How the values were obtained:
Settings in all cases: compound concentration in added solution (µM; 5 µl added to 20 µl cells): 10; 18 h
[1] = system: A431; assay: LBPA endosome anti-LBPA integrated intensity (sum per cell), Z-score; higher = more LBPA staining
Procedure, shortened: (§1)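 Duplicate 384-well imaging plates were prepared with 5 µl of 10 µM compound solution per well, and 3,500 HeLa MZ or A431 cells in 20 µl were added on top. Following 18 h of incubation and fixation in 4% PFA, cells received 6C4 anti-LBPA antibody, filipin, propidium iodide and CellTracker green. Four images per well at 20× were segmented in MetaXpress to yield per-cell integrated LBPA or filipin intensity, whole-cell or within LBPA endosomes. These intensities are reported as Z-scores normalised in AcuityXpress.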

[2] = system: HeLa MZ; assay: as above
Procedure, shortened: as §1

[3] = system: A431; assay: whole-cell filipin (free cholesterol) integrated intensity, Z-score; higher = more cholesterol staining
Procedure, shortened: as §1

[4] = system: HeLa MZ; assay: as above
Procedure, shortened: as §1

[5] = system: A431; assay: filipin (cholesterol) integrated intensity within LBPA endosomes, Z-score; higher = more cholesterol in LBPA endosomes
Procedure, shortened: as §1

[6] = system: HeLa MZ; assay: as above
Procedure, shortened: as §1

| Structure (SMILES) | LBPA endosome anti-LBPA integrated intensity (z-score) [1] | LBPA endosome anti-LBPA integrated intensity (z-score) [2] | whole-cell filipin (z-score) [3] | whole-cell filipin (z-score) [4] | filipin (z-score) [5] | filipin (z-score) [6] |
| --- | --- | --- | --- | --- | --- | --- |
| C[C@@H](c1ncncc1F)[C@](O)(Cn1cncn1)c1ccc(F)cc1F [Voriconazole] | -0.526 | -0.198 | -0.573 | -0.527 | -0.605 | -0.411 |
| CC(C(=O)O)c1cccc(C(=O)c2ccccc2)c1 (configuration not stated) [Ketoprofen] | -0.482 | -0.219 | -0.803 | -0.835 | -0.552 | -0.545 |
| O=P(O)(O)C(Cl)(Cl)P(=O)(O)O [Clodronate] | -0.576 | -0.865 | -0.177 | -0.446 | -0.541 | -0.434 |
| CN(C)CCCN1c2ccccc2CCc2ccc(Cl)cc21 [Clomipramine hydrochloride] | 3.59 | 1.91 | 1.1 | -0.141 | 2.35 | 1.89 |
| O=C(NCCO[N+](=O)[O-])c1cccnc1 [Nicorandil] | -0.51 | -0.536 | -0.699 | -0.868 | -0.497 | -0.545 |
| NS(=O)(=O)c1cc2c(cc1C(F)(F)F)NC(Cc1ccccc1)NS2(=O)=O (configuration not stated) [Bendroflumethiazide] | -0.595 | -0.755 | -0.332 | -0.0234 | -0.529 | -0.486 |
| Cc1scc2c1N(C(=O)CN1CCN(C)CC1)c1ccccc1NC2=O [Telenzepine dihydrochloride] | -0.645 | 0.0897 | -0.931 | -0.897 | -0.595 | -0.401 |
| Nc1ccn([C@@H]2CS[C@H](CO)O2)c(=O)n1 [Lamivudine] | -0.481 | -0.745 | -0.233 | -0.14 | -0.498 | -0.564 |
| O=C1c2ccccc2C(=O)C1c1ccccc1 [Phenindione] | -0.457 | 0.398 | -0.346 | -0.343 | -0.498 | -0.468 |
| CC(=O)Nc1nnc(S(N)(=O)=O)s1 [Acetazolamide] | -0.546 | -1.16 | -0.799 | -0.564 | -0.395 | -0.429 |
| CN(C)CCn1nnnc1SCC1=C(C(=O)O)N2C(=O)[C@@H](NC(=O)Cc3csc(N)n3)[C@H]2SC1 [Cefotiam hydrochloride] | -0.662 | -1.47 | -0.797 | -1.09 | -0.548 | -0.711 |
| COc1cc([S+](C)[O-])ccc1-c1nc2cccnc2[nH]1 (configuration not stated) [Sulmazole] | -0.64 | -1.23 | -0.818 | -0.362 | -0.483 | -0.399 |
| O=c1oc2ccccc2c(O)c1Cc1c(O)c2ccccc2oc1=O [Dicumarol] | -0.455 | -0.834 | -0.37 | -0.48 | -0.64 | -0.672 |
| CC(=O)O[C@]1(C(C)=O)CC[C@H]2[C@@H]3C=C(Cl)C4=CC(=O)[C@@H]5C[C@@H]5[C@]4(C)[C@H]3CC[C@@]21C [Cyproterone acetate] | -0.264 | 0.704 | 0.568 | 0.591 | 0.113 | 0.108 |
| Nc1ccc(S(=O)(=O)Nc2nccs2)cc1 [Sulfathiazole] | -0.403 | -0.679 | -0.453 | 0.103 | -0.36 | -0.308 |
| Cc1ccc(N(CC2=NCCN2)c2cccc(O)c2)cc1 [Phentolamine hydrochloride] | -0.384 | 0.635 | -0.578 | -0.161 | -0.477 | -0.0953 |
| Cn1c(=O)c2c(ncn2C)n(C)c1=O [Caffeine] | -0.331 | -0.197 | -0.0359 | 0.547 | -0.318 | -0.108 |
| COc1ccc(CC(C)NCC(O)c2ccc(O)c(NC=O)c2)cc1 (configuration not stated) [Formoterol fumarate] | -0.505 | -1.42 | 0.171 | -0.609 | -0.478 | -0.313 |
| Nc1ccc(S(=O)(=O)c2ccc(N)cc2)cc1 [Dapsone] | -0.514 | -0.767 | -0.45 | -0.817 | -0.55 | -0.603 |

| Structure (SMILES) | LBPA endosome anti-LBPA integrated intensity (z-score) [1] | LBPA endosome anti-LBPA integrated intensity (z-score) [2] | whole-cell filipin (z-score) [3] | whole-cell filipin (z-score) [4] | filipin (z-score) [5] | filipin (z-score) [6] |
| --- | --- | --- | --- | --- | --- | --- |
| CC1CC(OC(=O)C(O)c2ccccc2)CC(C)(C)N1C (configuration not stated) [Eucatropine hydrochloride] | -0.612 | -0.981 | -0.351 | -0.392 | -0.513 | -0.342 |
| CN(C)CCN1C(=O)c2ccccc2N(C)c2ccccc21 [Dibenzepine hydrochloride] | -0.357 | 0.481 | -0.676 | -0.7 | -0.373 | 0.00611 |
| CCN(CC)CC#CCOC(=O)C(O)(c1ccccc1)C1CCCCC1 (configuration not stated) [Oxybutynin chloride] | 0.579 | 1.7 | 0.833 | 0.613 | 0.892 | 1.15 |
| O=C(O)c1ccccc1OP(=O)(O)O [Fosfosal] | -0.256 | 0.942 | -0.159 | 0.251 | -0.274 | -0.0166 |
| CN1CCN(CC(=O)N2c3ccccc3C(=O)Nc3cccnc32)CC1 [Pirenzepine dihydrochloride] | -0.619 | -0.294 | -1.05 | -0.725 | -0.555 | -0.529 |
| COc1cc(C)c(/C=C/C(C)=C/C=C/C(C)=C/C(=O)O)c(C)c1C [Acitretin] | -0.624 | -0.537 | 0.514 | 0.218 | -0.413 | -0.258 |
| COc1ccc(-c2cc(=S)ss2)cc1 [Anethole-trithione] | -0.536 | -0.179 | -0.0973 | 0.207 | -0.447 | -0.257 |
| CC(=O)[C@@]1(O)CC[C@H]2[C@@H]3C[C@H](C)C4=CC(=O)C=C[C@]4(C)[C@@]3(F)[C@@H](O)C[C@@]21C [Fluorometholone] | -0.292 | -0.618 | -0.262 | -0.2 | -0.289 | -0.522 |
| CC(=O)Oc1cc(C(F)(F)F)ccc1C(=O)O [Triflusal] | -0.556 | -0.553 | -0.393 | 0.0625 | -0.513 | -0.544 |
| c1ccc2c(c1)CCCc1cc(NCCN3CCOCC3)nnc1-2 | -0.68 | -0.691 | -0.665 | -0.162 | -0.491 | -0.0973 |
| Nc1nc(=O)[nH]cc1F [Flucytosine] | -0.468 | -0.721 | -0.313 | -0.0984 | -0.463 | -0.623 |
| CCc1cccc2c3c([nH]c12)C(CC)(CC(=O)O)OCC3 (configuration not stated) [Etodolac] | -0.65 | -1.97 | -0.842 | -0.545 | -0.553 | -0.628 |
| CCOc1ccccc1OCC1CNCCO1 (configuration not stated) [Viloxazine hydrochloride] | -0.217 | 0.639 | -0.124 | -0.0106 | -0.346 | -0.261 |
| NCc1ccccc1CC(=O)N[C@@H]1C(=O)N2C(C(=O)O)=C(CSc3nnnn3CC(=O)O)CS[C@H]12 [Ceforanide] | -0.318 | -0.0362 | -0.326 | -0.285 | -0.513 | -0.563 |
| CCN(CC)CCNC(=O)c1cc(S(C)(=O)=O)ccc1OC [Tiapride hydrochloride] | -0.48 | 0.333 | -0.576 | -0.522 | -0.565 | -0.513 |
| CC[C@]12CCCN3CCc4c(n(c5ccccc45)[C@@](O)(C(=O)OC)C1)[C@@H]32 [Vincamine] | -0.234 | 0.384 | -0.552 | -1.23 | -0.453 | -0.216 |
| C[C@]12C=CC(=O)C=C1CC[C@H]1[C@@H]3C[C@@H](O)[C@](O)(C(=O)CO)[C@@]3(C)C[C@H](O)[C@@]12F [Triamcinolone] | -0.203 | -0.607 | -0.346 | -0.264 | -0.211 | -0.572 |
| CCOC(=O)N1CCC(=C2c3ccc(Cl)cc3CCc3cccnc32)CC1 [Loratadine] | 0.316 | 0.865 | 0.633 | 0.548 | 0.439 | 0.942 |
